Measurements reported in PubChem BioAssay.
Where “and” joins values, the source holds several entries; their conditions need not be identical. Equal entries are not always repeated. Calls of active or inactive are those of the source.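 The calls were made as follows, unless noted: active = compounds whose cell count with miR-34 switched on is under 0.7 times the count with it off; inactive = the rest.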

What was measured:
[1] = test system: Aerobactin synthetase IucA (Klebsiella pneumoniae); test: inhibition of K. pneumoniae IucA enzyme – biochemical, Tocris library, absorbance (AID 1345561; call rule not given here;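 also: 100% = enzyme without compound and 0% = no enzyme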); conditions: purified IucA enzyme assay, absorbance (OD) read-out; stronger effect = lower value;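 tested at 8 µM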
[2] = viability loss with induced miR-34 in A549 – imaging, A549 dox-inducible miR-34, nuclei and caspase counts, primary screen (AID 1347080); conditions: A549 miR-34 inducible, Hoechst nuclei count, 48 h
[3] = galactose survival enhancers in mitochondrial complex I cybrids – cell-based, galactose medium, ATP luminescence, primary screen (AID 1645843;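 active = z-score of at least 1.8 in each of two replicates, scored against plate mean and spread of sample wells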;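 also: positive z means more ATP and so rescue of galactose-driven cybrid death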); conditions: complex I mutant cybrid cells, 72 h, stronger effect = higher value
[4] = stronger effect = lower value, cell number ratio, induced over uninduced
[5] = measured here: relative caspase fold change +Dox/-Dox
[6] = measured here: total cells with miR-34 induction, stronger effect = lower value
[7] = measured here: total cells without miR-34 induction

Compound | remaining activity [1] | fold change [2, 4] | fold change [2, 5] | cell count [2, 6] | cell count [2, 7] | z-score [3]
O=C(O)c1c(Sc2ccccc2)c2cc(Cl)ccc2n1Cc1ccc(Cl)cc1 | 122% (inactive) | 0.94 (inactive) | 1.45 | 6730 | 7160 | 1.25 (inactive)
OC(CCCN1CCN(c2ncc(F)cn2)CC1)c1ccc(F)cc1 (centres undefined) | 116% (inactive) | 0.931 (inactive) | 0.869 | 7880 | 8470 | -0.495 (inactive)
COc1ccc(-c2ccc(=N)n(CCCC(=O)O)n2)cc1 | 122% (inactive) | 0.902 (inactive) | 0.531 | 8640 | 9580 | -0.295 (inactive)
COc1ccccc1N1CCN(CCCCN2C(=O)CCC2=O)CC1 | 103% (inactive) | 0.855 (inactive) | 0.698 | 8300 | 9700 | -0.25 (inactive)
CC(C)SC(=N)N | 92% (inactive) | 0.945 (inactive) and 0.931 (inactive) | 0.992 and 1.03 | 5980 and 8810 | 6320 and 9460 | 0.865 (inactive)
CCCc1c(OCCCOc2ccc(OCC(=O)O)cc2)ccc(CC=O)c1O | 117% (inactive) | 0.911 (inactive) | 0.927 | 9560 | 10500 | 1.5 (inactive)
BrC1C(Br)C(Br)C(Br)C(Br)C1Br (centres undefined) | 107% (inactive) | 1.04 (inactive) | 1.17 | 7970 | 7680 | -0.62 (inactive)
NC(Cn1ccc(=O)n(Cc2ccccc2C(=O)O)c1=O)C(=O)O (centres undefined) | 98.2% (inactive) | 0.925 (inactive) | 1.4 | 8950 | 9680 | 0.13 (inactive)
CCCCCCN(CCCCCC)C(=O)Cc1c(-c2ccc(Cl)cc2)[nH]c2ccc(Cl)cc12 | 102% (inactive) | 0.89 (inactive) | 0.984 | 5700 | 6410 | -1.19 (inactive)
CC(C)Oc1ccc2c(=O)c3cc(C(=O)O)ccc3oc2c1 | 93.9% (inactive) | 1.01 (inactive) | 1.37 and 0.638 | 5920 and 8510 | 5860 and 8390 | 0.015 (inactive)
CCn1c(=O)n(C2=C(CO)CN(CC3CCCCCCC3)CC2)c2ccccc21 | 102% (inactive) | 0.951 (inactive) | 1.46 | 7150 | 7510 | -0.665 (inactive)
CCCCc1nc2ccn(CC(=O)N(C)C)c(=O)c2n1Cc1ccc(-c2ccccc2-c2nn[nH]n2)cc1 | 111% (inactive) | 1.01 (inactive) | 0.927 | 8240 | 8192 | -0.18 (inactive)
CC1(C)C[C@@H]1C(=O)N/C(=C\CCCCSC[C@@H](N)C(=O)O)C(=O)O | 102% (inactive) | 0.976 (inactive) | 1.46 | 9200 | 9420 | -0.005 (inactive)
COc1ccc2[nH]c(-c3ccccc3)c(CCNC(C)=O)c2c1 | 99.3% (inactive) | 0.991 (inactive) | 0.88 | 7770 | 7840 | -0.185 (inactive)
CO[C@@H]1[C@H](O)[C@@H](CO)O[C@H]1n1cnc2c(NC3CCCCC3)ncnc21 | 99.6% (inactive) | 0.954 (inactive) | 1.32 | 8920 | 9350 | 0.065 (inactive)
Cc1ccccc1N=Nc1ccc(NC(=O)c2ccnn2C)c(C)c1 | 109% (inactive) | 0.919 (inactive) | 0.67 | 5460 | 5950 | -0.675 (inactive)
Nc1nnc(Sc2ncc([N+](=O)[O-])s2)s1 | 119% (inactive) | 0.911 (inactive) | 4.18 | 3000 | 3290 | -1.04 (inactive)
COC(=O)C1=C(C)NC(C)=C(C(=O)OCCSc2ccccc2)C1C (centres undefined) | 91.1% (inactive) | 0.923 (inactive) and 0.85 (inactive) | 0.923 and 0.966 | 2710 and 6700 | 2930 and 7880 | -0.87 (inactive)
C[C@@H](NCc1cc(Br)cc2[nH]c(=O)c(=O)[nH]c12)P(=O)(O)O | 104% (inactive) | 0.887 (inactive) | 1.3 | 8900 | 10000 | -0.07 (inactive)
COc1ccc([C@H]2CNC(=O)C2)cc1OC1CCCC1 | 113% (inactive) | 0.966 (inactive) | 0.702 | 9600 | 9950 | -0.255 (inactive)
CC1Nc2ccc(Cl)cc2S(=O)(=O)N1 (centres undefined) | 102% (inactive) | 0.919 (inactive) | 0.718 | 8550 | 9300 | 0.035 (inactive)
O=C(O)Cc1cc2ccccc2nc1C(=O)O | 129% (inactive) | 0.938 (inactive) | 1.06 | 8250 | 8790 | 0.145 (inactive)

Compound | remaining activity [1] | fold change [2, 4] | fold change [2, 5] | cell count [2, 6] | cell count [2, 7] | z-score [3]
O=C1c2ccccc2CCC1CNCCc1ccc(O)cc1 (centres undefined) | 104% (inactive) | 0.994 (inactive) | 0.835 | 8920 | 8970 | -1.23 (inactive)
COc1cccc(CCc2ccccc2OCC[C@@H]2C[C@@H](O)CN2C)c1 | 109% (inactive) | 1.04 (inactive) | 0.632 | 7340 | 7050 | -0.705 (inactive)
CCOC(=O)c1ncc2[nH]c3cccc(OC(C)C)c3c2c1C | 96.4% (inactive) | 0.924 (inactive) | 0.813 | 5120 | 5540 | -0.64 (inactive)
CN(C)C(=O)C(=O)c1cn(C)c2cc(Cl)c(C(=O)N3CCC(Cc4ccc(F)cc4)CC3)cc12 | 118% (inactive) | 1.09 (inactive) | 0.88 | 4920 | 4530 | -0.96 (inactive)
CC(=Nc1ccccc1N)c1c(C)cc(=O)n(O)c1O | 117% (inactive) | 1.16 (inactive) | 0.955 | 3450 | 2970 | -0.105 (inactive)
CCOC(=O)c1c(C)[nH]c2ccc3c(c12)CN1CCc2cc(OC)ccc2C1O3 (centres undefined) | 112% (inactive) | 0.942 (inactive) | 0.667 | 3940 | 4180 | -0.785 (inactive)
N#C/C(=C\c1ccc(O)c(O)c1)C(=O)OCCc1cccs1 | 110% (inactive) | 0.871 (inactive) | 1.36 | 8430 | 9690 | -0.59 (inactive)
C=CCN1CCN(c2nc3ccccc3nc2C#N)CC1 | 112% (inactive) | 0.901 (inactive) | 1.37 | 8950 | 9930 | 0.335 (inactive)
COC(=O)C1=C(C)NC(C)=C(C(=O)OCCCN2CCC(c3ccccc3)(c3ccccc3)CC2)[C@@H]1c1cccc([N+](=O)[O-])c1 | 109% (inactive) | 1.06 (inactive) | 1.28 | 310 | 292 | -0.83 (inactive)
N#Cc1ccc(NCCNCC(=O)N2CCC[C@H]2C#N)nc1 | 110% (inactive) | 0.825 (inactive) | 2.19 | 8330 | 10100 | 0.41 (inactive)
FC(F)(F)c1cccc(-c2noc(-c3cc(-c4ccccc4)c(C(F)(F)F)s3)n2)c1 | 101% (inactive) | 0.966 (inactive) and 0.884 (inactive) | 1.01 and 0.898 | 5830 and 8210 | 6040 and 9290 | 0.175 (inactive)
C1CC[C@H]2[N]=[Pt]=[N][C@@H]2C1.O=C(O)C(=O)O | 86.1% (inactive) | 0.928 (inactive) | 1.09 | 4040 | 4350 | 3.04 (active)
Cc1cc(C)c(S(=O)(=O)Nc2cccc(C(F)(F)F)c2)c(C)c1 | 107% (inactive) | 0.995 (inactive) | 0.922 | 5690 | 5720 | -0.605 (inactive)
CN(CCc1ccc(Cl)c(Cl)c1)CCN1CCCC1 | 108% (inactive) | 1.01 (inactive) | 0.63 | 8830 | 8750 | -1.06 (inactive)
CCN(CC)CCCCC1CCN(CC(=O)N2c3ccccc3C(=O)Nc3cccnc32)CC1 | 105% (inactive) | 0.936 (inactive) | 1.52 | 8520 | 9110 | -0.225 (inactive)
CCC(=O)OCN1C(=O)C=CC1=O | 92.2% (inactive) | 0.956 (inactive) | 1.17 | 9240 | 9660 | -0.205 (inactive)
CNC(=O)Oc1ccc2c(c1)C1(C)CCN(C)C1N2C (centres undefined) | 128% (inactive) | 0.943 (inactive) | 1.32 | 9440 | 10000 | -1 (inactive)
O=C1c2ccccc2C(Cc2ccnc(F)c2)(Cc2ccnc(F)c2)c2ccccc21 | 102% (inactive) | 0.93 (inactive) | 1.37 | 8150 | 8760 | 0.3 (inactive)
Cc1noc(NS(=O)(=O)c2cccc3c(N(C)C)cccc23)c1C | 116% (inactive) | 0.967 (inactive) | 0.84 | 8350 | 8630 | -0.135 (inactive)
O=[N+]([O-])c1cc2nc(O)c(O)nc2cc1[N+](=O)[O-] | 103% (inactive) | 0.896 (inactive) | 1.68 | 8310 | 9280 | -0.355 (inactive)
Cc1c[nH]c(=O)n(CCCN2CCN(c3ccccc3OCC(F)(F)F)CC2)c1=O | 126% (inactive) | 0.952 (inactive) | 0.729 | 10000 | 10500 | -0.38 (inactive)
O=C(/C=C/c1ccccc1)NC(NC(=S)Nc1ccc(Cl)cc1)C(Cl)(Cl)Cl (centres undefined) | 118% (inactive) | 0.939 (inactive) | 1.5 | 2530 | 2700 | -0.74 (inactive)
